Data published in PubChem BioAssay (NCATS).
Several values for one entry are separate records, joined by “and”; a condition that tells them apart may be missing. Identical values can stand only once. Results filed as inconclusive are left out. Activity calls are given as the source filed them. Unless noted, calls come from the whole dose curve; as a rule, active = well fitted curve in the direction sought with a large enough effect; inconclusive = small, poorly fitted or top-dose-only effect, or another doubt; inactive = no such curve, though single readings can be large; an effect the other way counts as inactive or inconclusive.

Key:
[1] = molecular target: Calcium and integrin-binding protein 1 (Homo sapiens) (UniProt Q99828); assay: Validation qHTS for Identification of Calcium Integrin Binding protein 1 (CIB1) Competitor (AID 1508618)
Procedure, shortened: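 In this qHTS validation, the LOPAC set (up to 114 uM) was tested for blocking CIB1 binding to a fluorescein-tagged alphaIIb peptide, with FP detection at 480/540 nm.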

[2] = molecular target: Calcium and integrin-binding protein 1 (Homo sapiens) (UniProt Q99828); assay: Primary qHTS for Identification of Calcium Integrin Binding Protein 1 (CIB1) Competitor (AID 1508620);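 note: GST tagged CIB1 binding a fluorescein labelled alphaIIb integrin peptide tracer; top concentration of the series differs between compounds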
Procedure, shortened: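 Fluorescence polarization competition: CIB1-GST (1 uM final) preincubated with compound 15 min at room temperature, then FITC-labeled alphaIIb peptide (100 nM final) added for another 15 min. Polarization read at Ex 480/Em 540.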

[3] = Primary qHTS for small molecule stabilizers of the endoplasmic reticulum resident proteome: Secreted ER Calcium Modulated Protein (SERCaMP) assay (AID 1508630)
Procedure, shortened: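 The SH-SY5Y reporter protocol was run at 3 concentrations up to 38.3 uM (primary) or 11 concentrations (follow-up): 16 h compound, 100 nM thapsigargin for 4 h, then extracellular luciferase luminescence.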

[4] = A High-Content qHTS Against Drug Library for the Identification of Small Molecules that Inhibit DYT1 Early Onset Primary Dystonia-Associated Cell Pathology (AID 1645839; calls by dose curve; note: potency is the fitted concentration of half-maximal effect)
Procedure, shortened: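 Induced EGFP-delE TorsinA cells are imaged after 48 h of compound treatment. Punctate fusion-protein distribution gives the %pathology value, while nuclei counts flag toxicity. Wild-type EGFP-hTOR1A cells define the normal pattern.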

Papain (Carica papaya) = Papain (Carica papaya) (UniProt P00784); assay: Primary qHTS assay for inhibitors of the protease papain (AID 1645873);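 note: papain turnover of Z-FR-AMC read as the AMC fluorescence gain over 10 min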; note: potency is the fitted concentration of half-maximal effect
[5] = Primary qHTS for inhibitors of nuclear receptor binding SET domain protein 2 (NSD2) in an isogenic RCH-ACV NSD2 p.E1099K mutant (9B) (AID 1645876); note: nearly all actives have a fitted effect of over 70% in size; note: potency is the fitted concentration of half-maximal effect
[6] = Primary qHTS for inhibitors of nuclear receptor binding SET domain protein 2 (NSD2) in an RCH-ACV wild type WT cells (2C) (AID 1645877); note: nearly all actives have a fitted effect of over 70% in size; note: potency is the fitted concentration of half-maximal effect
[7] = molecular target: Rap guanine nucleotide exchange factor 3 (Homo sapiens) (UniProt O95398); assay: Confirmatory qHTS for agonist of cAMP-regulated guanine nucleotide exchange factor 3 (EPAC1) (AID 1645881);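 note: EPAC1 catalysed release of BODIPY-GDP from Rap1B seen as fluorescence loss; nearly all actives have a fitted effect of over 75% in size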
[8] = molecular target: Rap guanine nucleotide exchange factor 4 (Homo sapiens) (UniProt Q8WZA2); assay: Confirmatory qHTS for antagonist of cAMP-regulated guanine nucleotide exchange factor 4 (EPAC2) (AID 1645885); note: nearly all actives have a fitted effect of over 25% in size; note: potency is the fitted concentration of half-maximal effect
[9] = molecular target: Catechol O-methyltransferase (Homo sapiens) (UniProt P21964); assay: Confirmatory Screen for Target Class Profiling of Small Molecule Inhibitors of Methyltransferases (AID 1745852); conditions: MTase-Glo luminescence, SAH detection, recombinant enzyme; measured here: COMT max response; stronger effect = lower value
[10] = molecular target: Cytochrome P450 2C9 (Homo sapiens) (UniProt P11712); assay: Cytochrome P450 family 2 subfamily C member 9 (CYP2C9) small molecule antagonists: luciferase biochemical (cell-free) qHTS assay (AID 1645842; active = well fitted curve in the direction sought with a large enough effect in the repeat runs; an effect the other way counts as inactive or inconclusive; note: nearly all actives have a fitted effect of over 55% in size; note: potency is the fitted concentration of half-maximal effect)
Procedure, shortened: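 P450-Glo CYP2C9 system: proluciferin substrate with enzyme in mix containing 0.4% BSA, 10 min at room temperature, then NADPH regeneration solution added and incubated 1 h at 37C. Detection reagent stopped reaction; luminescence read after 20 min as RLU.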

[11] = molecular target: Cytochrome P450 2D6 (Homo sapiens) (UniProt P10635); assay: Cytochrome P450 family 2 subfamily D member 6 (CYP2D6) small molecule antagonists: luciferase biochemical (cell-free) qHTS assay (AID 1645840; active = well fitted curve in the direction sought with a large enough effect in the repeat runs; an effect the other way counts as inactive or inconclusive; note: nearly all actives have a fitted effect of over 55% in size; note: potency is the fitted concentration of half-maximal effect)
Procedure, shortened: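 P450-Glo CYP2D6 system: proluciferin substrate converted by enzyme to luciferin, read by luminescence proportional to activity. Enzyme-substrate mix with compound 10 min at room temperature, then NADPH regeneration 1 h before detection reagent.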

[12] = molecular target: Rap guanine nucleotide exchange factor 3 (Homo sapiens) (UniProt O95398); assay: Confirmatory qHTS for antagonist of cAMP-regulated guanine nucleotide exchange factor 3 (EPAC1) (AID 1645880); note: nearly all actives have a fitted effect of over 55% in size
Procedure, shortened: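 Released BODIPY-GDP fluoresces less than Rap1-bound BODIPY-GDP; the signal is followed at 480/540 nm at 5-min intervals over 30 min, after 5 min at room temperature. Reactions contain 100 nM EPAC1, 250 nM RAP1B-BODIPY-GDP and 50 uM GDP; results are normalized to ATA and DMSO.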

[13] = molecular target: Rap guanine nucleotide exchange factor 4 (Homo sapiens) (UniProt Q8WZA2); assay: Confirmatory qHTS for agonist of cAMP-regulated guanine nucleotide exchange factor 4 (EPAC2) (AID 1645884);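 note: nucleotide exchange releases bodipy-GDP from Rap1 and this lowers its fluorescence; nearly all actives have a fitted effect of over 65% in size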
[14] = molecular target: Rap guanine nucleotide exchange factor 3 (Homo sapiens) (UniProt O95398); assay: Counterscreen qHTS for antagonist of cAMP-regulated guanine nucleotide exchange factor 3 (EPAC1) (AID 1645888)
Procedure, shortened: (§1)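 Measured: fluorescence of BODIPY-GDP bound to Rap1B, which falls as exchange proceeds. Conditions include 50 uM competing GDP, 5 and 30 min reads, and a later cAMP challenge for antagonist detection.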

[15] = molecular target: Rap guanine nucleotide exchange factor 3 (Homo sapiens) (UniProt O95398); assay: Counterscreen qHTS for agonist of cAMP-regulated guanine nucleotide exchange factor 3 (EPAC1) (AID 1645889); note: nearly all actives have a fitted effect of over 40% in size
Procedure, shortened: as §1

Chain of Calcium and integrin-binding protein 1 (Homo sapiens) (Q99828 whole entry, looked up): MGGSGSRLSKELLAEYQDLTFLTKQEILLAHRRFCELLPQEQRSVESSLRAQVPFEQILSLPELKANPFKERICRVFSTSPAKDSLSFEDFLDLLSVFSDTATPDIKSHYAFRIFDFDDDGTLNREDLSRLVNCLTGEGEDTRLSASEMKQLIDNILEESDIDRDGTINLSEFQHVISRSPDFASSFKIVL
Chain of Rap guanine nucleotide exchange factor 4 (Homo sapiens) (Q8WZA2 whole entry, looked up): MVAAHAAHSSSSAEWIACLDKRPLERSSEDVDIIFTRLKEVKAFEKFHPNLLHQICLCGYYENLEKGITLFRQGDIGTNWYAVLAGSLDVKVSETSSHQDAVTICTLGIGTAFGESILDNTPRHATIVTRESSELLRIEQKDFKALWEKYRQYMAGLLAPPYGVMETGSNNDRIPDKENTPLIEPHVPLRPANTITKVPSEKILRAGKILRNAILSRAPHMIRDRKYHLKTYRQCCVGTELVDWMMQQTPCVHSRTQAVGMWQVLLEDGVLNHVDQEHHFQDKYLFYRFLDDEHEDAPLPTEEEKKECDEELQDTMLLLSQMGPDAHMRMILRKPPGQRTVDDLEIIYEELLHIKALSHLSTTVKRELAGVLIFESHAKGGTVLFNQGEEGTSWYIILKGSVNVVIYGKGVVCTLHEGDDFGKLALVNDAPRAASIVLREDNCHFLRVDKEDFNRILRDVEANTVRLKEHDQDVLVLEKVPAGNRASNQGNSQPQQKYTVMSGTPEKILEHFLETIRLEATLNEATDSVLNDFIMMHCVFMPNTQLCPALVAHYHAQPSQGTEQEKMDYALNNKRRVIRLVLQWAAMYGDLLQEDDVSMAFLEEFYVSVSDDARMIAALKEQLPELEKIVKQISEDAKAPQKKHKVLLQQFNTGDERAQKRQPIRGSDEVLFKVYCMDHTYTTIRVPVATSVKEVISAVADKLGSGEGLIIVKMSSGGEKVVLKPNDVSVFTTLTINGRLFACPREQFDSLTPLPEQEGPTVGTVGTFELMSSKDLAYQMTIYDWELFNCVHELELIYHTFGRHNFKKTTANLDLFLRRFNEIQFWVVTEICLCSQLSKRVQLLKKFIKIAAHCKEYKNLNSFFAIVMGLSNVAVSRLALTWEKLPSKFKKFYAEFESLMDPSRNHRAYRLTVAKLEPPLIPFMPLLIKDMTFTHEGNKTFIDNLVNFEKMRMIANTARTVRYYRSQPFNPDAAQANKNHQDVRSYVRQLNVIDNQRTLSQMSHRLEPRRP
Chain of Cytochrome P450 2C9 (Homo sapiens) (P11712 whole entry, looked up): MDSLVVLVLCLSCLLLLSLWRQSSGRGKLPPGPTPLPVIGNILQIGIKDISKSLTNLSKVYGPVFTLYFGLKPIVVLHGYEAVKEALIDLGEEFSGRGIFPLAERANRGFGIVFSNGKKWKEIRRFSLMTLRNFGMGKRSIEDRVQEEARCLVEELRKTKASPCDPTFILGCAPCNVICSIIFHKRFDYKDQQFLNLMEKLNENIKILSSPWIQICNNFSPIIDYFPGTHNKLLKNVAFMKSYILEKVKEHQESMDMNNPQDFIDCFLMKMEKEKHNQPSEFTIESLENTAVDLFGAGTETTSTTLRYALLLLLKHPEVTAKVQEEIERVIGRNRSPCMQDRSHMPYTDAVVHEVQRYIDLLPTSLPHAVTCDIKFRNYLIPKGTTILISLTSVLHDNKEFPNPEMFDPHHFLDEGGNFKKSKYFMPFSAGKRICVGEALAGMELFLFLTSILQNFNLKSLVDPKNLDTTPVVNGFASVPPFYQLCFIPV
Chain of Cytochrome P450 2D6 (Homo sapiens) (P10635 whole entry, looked up): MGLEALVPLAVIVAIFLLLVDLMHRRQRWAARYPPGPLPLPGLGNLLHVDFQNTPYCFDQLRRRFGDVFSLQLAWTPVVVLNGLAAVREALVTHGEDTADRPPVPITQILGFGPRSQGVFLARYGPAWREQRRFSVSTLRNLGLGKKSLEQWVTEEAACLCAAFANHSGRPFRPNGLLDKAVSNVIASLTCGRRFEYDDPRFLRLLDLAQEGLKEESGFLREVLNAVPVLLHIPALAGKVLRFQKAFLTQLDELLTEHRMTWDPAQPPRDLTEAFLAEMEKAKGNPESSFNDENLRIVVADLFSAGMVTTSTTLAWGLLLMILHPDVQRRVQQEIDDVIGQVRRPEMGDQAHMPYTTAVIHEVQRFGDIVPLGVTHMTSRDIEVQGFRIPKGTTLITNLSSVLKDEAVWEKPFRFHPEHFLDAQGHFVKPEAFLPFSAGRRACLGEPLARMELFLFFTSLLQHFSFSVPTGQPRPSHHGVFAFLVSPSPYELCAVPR
Chain of Papain (Carica papaya) (P00784 whole entry, looked up, the tested form may be a part): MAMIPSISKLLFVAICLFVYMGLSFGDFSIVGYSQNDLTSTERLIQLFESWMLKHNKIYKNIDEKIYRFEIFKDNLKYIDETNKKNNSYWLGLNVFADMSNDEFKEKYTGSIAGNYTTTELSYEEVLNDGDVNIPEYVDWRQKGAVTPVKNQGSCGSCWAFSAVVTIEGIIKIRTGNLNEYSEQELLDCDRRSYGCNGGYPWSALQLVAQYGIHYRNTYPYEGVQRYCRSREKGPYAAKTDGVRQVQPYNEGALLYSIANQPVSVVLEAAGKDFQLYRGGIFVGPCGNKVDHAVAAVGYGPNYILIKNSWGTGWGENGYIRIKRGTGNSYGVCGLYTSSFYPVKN
Chain of Rap guanine nucleotide exchange factor 3 (Homo sapiens) (O95398 whole entry, looked up): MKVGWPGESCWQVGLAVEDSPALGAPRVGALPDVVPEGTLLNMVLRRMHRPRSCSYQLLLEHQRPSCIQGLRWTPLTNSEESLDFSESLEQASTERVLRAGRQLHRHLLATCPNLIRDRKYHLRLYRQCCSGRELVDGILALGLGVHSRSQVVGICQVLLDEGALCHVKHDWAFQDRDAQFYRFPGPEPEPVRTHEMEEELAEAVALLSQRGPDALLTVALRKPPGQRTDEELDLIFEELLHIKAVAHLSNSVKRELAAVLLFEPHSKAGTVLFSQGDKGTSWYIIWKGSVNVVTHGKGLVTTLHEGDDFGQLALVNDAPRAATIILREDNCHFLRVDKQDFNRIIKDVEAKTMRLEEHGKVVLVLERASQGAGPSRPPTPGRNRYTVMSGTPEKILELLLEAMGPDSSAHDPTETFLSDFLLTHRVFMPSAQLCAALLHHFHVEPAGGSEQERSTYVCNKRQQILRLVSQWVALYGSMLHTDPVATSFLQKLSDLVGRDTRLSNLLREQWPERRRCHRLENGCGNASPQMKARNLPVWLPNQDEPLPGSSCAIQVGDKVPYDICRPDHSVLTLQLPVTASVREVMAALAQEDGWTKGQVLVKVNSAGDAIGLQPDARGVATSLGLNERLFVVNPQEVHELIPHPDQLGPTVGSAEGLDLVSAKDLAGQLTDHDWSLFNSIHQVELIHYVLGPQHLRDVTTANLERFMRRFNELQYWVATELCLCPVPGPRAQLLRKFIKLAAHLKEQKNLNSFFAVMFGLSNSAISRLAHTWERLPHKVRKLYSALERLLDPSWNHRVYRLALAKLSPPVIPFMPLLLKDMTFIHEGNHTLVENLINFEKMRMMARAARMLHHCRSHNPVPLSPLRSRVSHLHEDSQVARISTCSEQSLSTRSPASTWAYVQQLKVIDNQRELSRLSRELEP
Chain of Catechol O-methyltransferase (Homo sapiens) (P21964 whole entry, looked up): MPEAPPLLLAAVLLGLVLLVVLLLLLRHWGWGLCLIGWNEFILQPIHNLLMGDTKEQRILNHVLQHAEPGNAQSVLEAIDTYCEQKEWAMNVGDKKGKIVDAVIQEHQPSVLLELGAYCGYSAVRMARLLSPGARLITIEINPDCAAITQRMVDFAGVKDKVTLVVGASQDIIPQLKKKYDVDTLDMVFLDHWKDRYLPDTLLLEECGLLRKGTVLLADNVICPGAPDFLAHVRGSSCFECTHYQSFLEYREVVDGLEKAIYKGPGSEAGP

CCN(CC)CCNC(=O)c1cc(S(C)(=O)=O)ccc1OC
inactive: outcome [1] | Potency [2] | Potency [3] | Potency [4] | Potency (Papain (Carica papaya)) | Potency [5] | Potency [6]

COCCOC(=O)C1=C(C)NC(C)=C(C(=O)OC(C)C)C1c1cccc([N+](=O)[O-])c1 (centres undefined)
inactive: outcome [1] | Potency [2] | Potency [3] | Potency (Papain (Carica papaya)) | Potency [5] | Potency [6] | Potency [7]
active: Potency [8] 49.4 µM

CCc1c(C)[nH]c2c1C(=O)C(CN1CCOCC1)CC2 (centres undefined)
inactive: outcome [1] | Potency [2] | Potency [3] | Potency [4] | Potency (Papain (Carica papaya))
6.21%: activity [9]

CCN(CC)CCNC(=O)c1ccc(NC(C)=O)cc1
inactive: outcome [1] | Potency [2] | Potency [3] | Potency [4] | Potency (Papain (Carica papaya)) | Potency [5] | Potency [6]

CSc1ccc(C(=O)c2[nH]c(=O)[nH]c2C)cc1
inactive: outcome [1] | Potency [2] | Potency [3] | Potency [4] | Potency [10] | Potency (Papain (Carica papaya)) | Potency [5] | Potency [6]

COc1ccc(CCN(C)CCCC(C#N)(c2cc(OC)c(OC)c(OC)c2)C(C)C)cc1OC (centres undefined)
active: Potency [6] 15 µM
inactive: outcome [1] | Potency [2] | Potency [3] | Potency [4] | Potency (Papain (Carica papaya))

CN(C)CCOC(=O)COc1ccc(Cl)cc1
inactive: outcome [1] | Potency [2] | Potency [3] | Potency [4] | Potency [10] | Potency (Papain (Carica papaya)) | Potency [5] | Potency [6]

FC(F)(F)c1ccccc1-n1ccnc1
active: Potency [11] 3.47 µM
inactive: outcome [1] | Potency [2] | Potency [3] | Potency [4] | Potency [5] | Potency [6]

CCCCCCCC/C=C\CCCCCCCC(=O)NCc1ccc(O)c(OC)c1
inactive: outcome [1] | Potency [2] | Potency [3] | Potency [11] | Potency (Papain (Carica papaya))
active: Potency [10] 1.1 µM and 1.69 µM | Potency [5] 2.66 µM | Potency [6] 3.35 µM

CC(C)COCC(CN(Cc1ccccc1)c1ccccc1)N1CCCC1 (centres undefined)
inactive: outcome [1] | Potency [2] | Potency [3] | Potency (Papain (Carica papaya))
active: Potency [11] 0.0347 µM | Potency [5] 2.99 µM and 16.6 µM | Potency [6] 4.22 µM and 16.6 µM

CN=C(NC#N)NCCSCc1nc[nH]c1C
inactive: outcome [1] | Potency [2] | Potency [3] | Potency [4] | Potency (Papain (Carica papaya)) | Potency [5] | Potency [6]
active: Potency [10] 13.8 µM

Cc1nc2ccccn2c(=O)c1CCN1CCC(C(=O)c2ccc(F)cc2)CC1
active: Potency [11] 2.19 µM
inactive: outcome [1] | Potency [2] | Potency [3] | Potency [4] | Potency [5]

NS(=O)(=O)c1cc2c(cc1Cl)NC(C1CC3C=CC1C3)NS2(=O)=O (centres undefined)
inactive: outcome [1] | Potency [2] | Potency [3] | Potency [4] | Potency (Papain (Carica papaya)) | Potency [5] | Potency [6]

CCN(CC)CC(=O)Nc1c(C)cccc1C
inactive: outcome [1] | Potency [2] | Potency [3] | Potency [4] | Potency (Papain (Carica papaya)) | Potency [5] | Potency [6]

CC(=O)[C@@]1(O)CC[C@H]2[C@@H]3CCC4=CC(=O)CC[C@]4(C)[C@H]3CC[C@@]21C
inactive: outcome [1] | Potency [2] | Potency [3] | Potency [4] | Potency (Papain (Carica papaya)) | Potency [5] | Potency [6]

C[C@]12CC[C@@H]3c4ccc(O)cc4C[C@@H](CCCCCCCCCS(=O)CCCC(F)(F)C(F)(F)F)[C@H]3[C@@H]1CC[C@@H]2O (some centres undefined)
active: Potency [10] 1.38 µM
inactive: outcome [1] | Potency [2] | Potency [3] | Potency [11] | Potency (Papain (Carica papaya)) | Potency [5] | Potency [6]

CCCNC(C)C(=O)Nc1ccccc1C (centres undefined)
inactive: outcome [1] | Potency [2] | Potency [3] | Potency [4] | Potency (Papain (Carica papaya)) | Potency [5] | Potency [6]

c1ccc2c(c1)CCCC2C1=NCCN1 (centres undefined)
inactive: outcome [1] | Potency [2] | Potency [3] | Potency [4] | Potency (Papain (Carica papaya)) | Potency [5] | Potency [6]

COc1cc(Cc2cnc(N)nc2N)cc(OC)c1OC
inactive: outcome [1] | Potency [2] | Potency [4] | Potency [11] | Potency [10] | outcome [12] | Potency [7] | Potency [13] | Potency [8] | outcome [14] | outcome [15]

CN/C(=C\[N+](=O)[O-])NCCSCc1ccc(CN(C)C)o1
active: Potency [11] 15.5 µM
inactive: outcome [1] | Potency [2] | Potency [4] | Potency [10] | Potency [5] | Potency [6]

Nc1nc(N)c2nc(-c3ccccc3)c(N)nc2n1
inactive: outcome [1] | Potency [2] | Potency [3] | Potency [4]
active: Potency (Papain (Carica papaya)) 1.12 µM | Potency [5] 7.5 µM | Potency [6] 9.44 µM

COC(=O)C1=C(C)NC(C)=C(C(=O)OC(C)(C)CN(C)CCC(c2ccccc2)c2ccccc2)C1c1cccc([N+](=O)[O-])c1 (centres undefined)
active: Potency [4] 10 µM | Potency [11] 2.75 µM | Potency [10] 1.95 µM
inactive: outcome [1] | Potency [2] | Potency (Papain (Carica papaya))

CC(=O)OC(C)C[N+](C)(C)C (centres undefined)
inactive: outcome [1] | Potency [2] | Potency [3] | Potency [4] | Potency [10] | Potency (Papain (Carica papaya)) | Potency [5] | Potency [6]

COCCc1ccc(OCC(O)CNC(C)C)cc1 (centres undefined)
inactive: outcome [1] | Potency [2] | Potency [3] | Potency [4] | Potency (Papain (Carica papaya)) | Potency [5] | Potency [6]

Cc1nc2c([nH]1)c(=O)n(C)c(=O)n2Cc1ccco1
inactive: outcome [1] | Potency [2] | Potency [3] | Potency [4] | Potency (Papain (Carica papaya)) | Potency [6]

COCC(=O)O[C@]1(CCN(C)CCCc2nc3ccccc3[nH]2)CCc2cc(F)ccc2[C@@H]1C(C)C
inactive: outcome [1] | Potency [2] | Potency [3]
active: Potency [11] 0.049 µM | Potency [5] 10.6 µM | Potency [6] 9.44 µM

OCCN1CCN(CC/C=C2/c3ccccc3Sc3ccc(C(F)(F)F)cc32)CC1
active: Potency [11] 6.92 µM | Potency [5] 15 µM | Potency [6] 10.6 µM
inactive: outcome [1] | Potency [2] | Potency [3] | Potency (Papain (Carica papaya)) | Potency [7] | Potency [13] | Potency [8] | outcome [14] | outcome [15]
